{"source": "PubChem BioAssay (NCI)", "note": "Compounds without any hit were thinned out: in the full panel of roughly 83,000, 20% have a hit.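 Testing used 96-well plates and a 48-hour single-concentration exposure. Example: -40 means 40% of the starting cells died.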 Values without a mark were called inactive. The source made the active and inactive calls. How the source made its calls: active means growth percent below 10; inactive means the rest."}
{"system": "M14 melanoma", "assay": "NCI-60 one-dose screen, 48 h (100 = growth as untreated, 0 = no growth, -100 = all killed)", "details": "10 µM unless noted"}
{"smiles": "O=CNc1ccc(-n2cnc3cc(-c4ccc(O)cc4)ccc32)cc1", "growth": "91.5%"}
{"smiles": "FC(F)(F)c1cc2c(Cl)ncnc2n1CCN1CCOCC1", "growth": "44.9%"}
{"smiles": "Nc1cc(-c2c[nH]c3ccc(Br)cc23)nc2cc(-c3c[nH]c4ccccc34)nn12", "growth": "-69.4% (active)"}
